Growth inhibition data for 14 compounds are collected here from PubChem BioAssay (NCI).

Compounds without any hit were thinned out: in the full panel of roughly 79,000, 15% have a hit. Unmarked numbers belong to inactive results. Activity calls are given as the source filed them. Cut-off read from the data, not from the text of the source: active = growth inhibition above about 70%; inactive = the rest.

The nature of this test: NCI Yeast Anticancer Drug Screen. Data for the rad50 strain (AID 155).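 Note: 0% = growth of vehicle-only cultures of the same strain.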 The settings on record: S. cerevisiae rad50 strain growth inhibition, active compounds read high. As for the experimental part:
Growth inhibition of yeast strains with defined genetic alterations is measured as a screen for potential anti-cancer activity. Selected strains with alterations in DNA damage repair or cell cycle control were exposed to compounds and growth inhibition was measured relative to vehicle treated controls. The strain used in this assay is rad50

The mark [1] stands for this setting: at 5.0 µM (retest, dose inferred, filed as 0.5).
The mark [2] stands for this setting: at 50.0 µM (retest, dose inferred, filed as 5.0).

Consider `CC(C)/C(Cl)=N/OC(NC(=O)Nc1ccc(Cl)c(Cl)c1)(C(F)(F)F)C(F)(F)F`, for which the growth inhibition by setting is: under setting [1], 7%; under setting [2], 99% (active); (at 50.0 µM) 99.2% (active).
In the same order, the values of `CN1CCN(C2=C(Cl)C3(OCCS3)C(F)(F)C2(F)F)CC1` (configuration not stated) are -1%, -42% and 34.1%.
Turning to `COC(=O)Nc1nc2ccc(CCC(=O)c3c(C)oc(C)c3-c3ccc(NC(C)=O)cc3)cc2[nH]1`, the growth inhibition is, setting by setting: under setting [1], 4%; under setting [2], 79% (active); (at 50.0 µM) 58.1%.
For the compound `CCCCNCc1c(O)ccc2ccccc12`, the growth inhibition under setting [1] was 14%, the growth inhibition under setting [2] was 99% (active) and the growth inhibition (at 50.0 µM) was 99.1% (active).
As for `COc1ccc(/C=C/c2ccnc3ccccc23)cc1OC`, the growth inhibition under setting [1] is 17%, the growth inhibition under setting [2] is 96% (active) and the growth inhibition (at 50.0 µM) was 86.4% (active).
In the case of `Nc1nc(Cl)cc(Nc2ccc(Cl)c(Cl)c2)n1`, the growth inhibition reads like this: under setting [1], -1%; under setting [2], 91% (active); (at 50.0 µM) 72.8% (active).
Regarding `CC(O)c1cccnc1` (configuration not stated), the growth inhibition reads like this: under setting [1], 11%; under setting [2], -8%; (at 50.0 µM) 65.5%.
Regarding `CN1C(=S)C(=N)OC1c1ccccc1F` (configuration not stated), the growth inhibition under setting [1] was 7%, the growth inhibition under setting [2] was 91% (active) and the growth inhibition (at 50.0 µM) was 84.3% (active).
With `C1CCC(C2=NC3CCCCC3SC2)CC1` (configuration not stated), the growth inhibition was 5% under setting [1], 98% (active) under setting [2] and 92.2% (active) (at 50.0 µM).
`S=c1c2ccccc2[nH]c2ccccc12`: the growth inhibition was -3% under setting [1], 86% (active) under setting [2] and 89.2% (active) (at 50.0 µM).
With `CC(C)(C)SC(=O)C1(C)OC1c1ccc([N+](=O)[O-])cc1` (configuration not stated), the growth inhibition reads like this: under setting [1], -6%; under setting [2], 45%; (at 50.0 µM) 53%.
With `C/C(=N\NS(=O)(=O)c1ccc(C)cc1)c1cc2ccccc2n1C`, the growth inhibition by setting is: under setting [1], 0%; under setting [2], 85% (active); (at 50.0 µM) 74.9% (active).
Consider `CC/C(=C\c1cccc(OC)c1)c1ccncc1`, for which the growth inhibition by setting is: under setting [1], 17%; under setting [2], 84% (active); (at 50.0 µM) 94.7% (active).
`Cc1ccc(N2C(c3ccccc3)=CC(=C3C=CC(=O)C=C3)C=C2c2ccccc2)cc1`: the growth inhibition runs as follows: under setting [1], 9%; under setting [2], 71% (active); (at 50.0 µM) 94.2% (active).
